The nature of experiment [1]: qHTS assay for small molecule agonists of the p53 signaling pathway (AID 651631; calls by dose curve; further: nearly all actives have a fitted effect of over 15% in size; further: potency means the concentration at half of the fitted maximal effect). The method in brief: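 HCT-116 cells carrying a stable p53 response element–beta-lactamase reporter were plated, rested 5 h at 37 °C, then exposed to compound in DMSO for 16 h at 37 °C; reporter activity was read as FRET substrate fluorescence after 2 h at room temperature.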
(In qHTS, concentration-response curves come from the screen itself.)

Experiment [2] can be described thus: qHTS assay for small molecules that induce genotoxicity in human embryonic kidney cells expressing luciferase-tagged ATAD5 (AID 651632). Further: nearly all actives have a fitted effect of over 15% in size. The procedure, abridged: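 Luminescence read-out: after 16 hr compound exposure at 37C, ATAD5-luciferase HEK293T cells received Amplite, 30 min RT, then CCD imaging. A rise in signal marks genotoxic stress.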
Experiment [3] in a line: qHTS assay for small molecule agonists of the p53 signaling pathway - cell viability (AID 651633; calls by dose curve; further: nearly all actives have a fitted effect of over 30% in size; further: potency means the concentration at half of the fitted maximal effect). The method in brief:
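p53RE-bla cells were treated with compound for 16 hours at 37 C. Cytotoxicity was then measured as CellTiter-Glo luminescence after 30 min at room temperature.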

Experiment [4] is described as follows: qHTS assay for small molecules that induce genotoxicity in human embryonic kidney cells expressing luciferase-tagged ATAD5 - cell viability (AID 651634; calls by dose curve; further: nearly all actives have a fitted effect of over 25% in size). The procedure, abridged: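 HEK293T ATAD5-luc cells, 2,000/well; compound 15.5 hr, 37C/5% CO2; CellTiter-Fluor 30 min, 37C; fluorescence read.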
Experiment [5] is described as follows: qHTS assay for small molecule disruptors of the mitochondrial membrane potential - cell viability (AID 720634; calls by dose curve; further: nearly all actives have a fitted effect of over 20% in size; further: potency means the concentration at half of the fitted maximal effect). The method in brief: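 Luminescence from CellTiter-Glo (ATP content) gave viability in HepG2 cells, read in the same wells as the MMP dye assay after 1 hr compound exposure at 37 C.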
Experiment [6] in a line: qHTS assay to test for compound auto fluorescence at 590 nm (red) in HepG2 cells (AID 720674). The method in brief: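 Fluorescence at 590 nm emission following 540 nm excitation was recorded from HepG2 wells one hour after compound transfer, with DMSO-only wells as vehicle and Rose Bengal sodium equivalency as the scale.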
Experiment [7] is described as follows: qHTS assay to test for compound auto fluorescence at 535 nm (green) in HepG2 cells (AID 720675).
A short description of experiment [8]: qHTS assay to test for compound auto fluorescence at 460 nm (blue) in HEK293 cells (AID 720678). The method in brief:
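Blue read-out at excitation 405 nm and emission 460 nm follows overnight compound exposure of HEK293 cells at 37C in 5% CO2. Activity is given as auto fluorescence equivalency to triamterene.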

Experiment [9] is described as follows: qHTS assay to test for compound auto fluorescence at 590 nm (red) in HEK293 cells (AID 720679). The method in brief:
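Red channel, Ex/Em 540/590nm; signal expressed as equivalency to Rose Bengal sodium. HEK293, 2,000 cells/well, 10% dialyzed FBS; 23 nL compound pinned after 4-5 hr attachment; overnight 37C/5% CO2 before reading.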

Experiment [10] can be described thus: qHTS assay to test for compound auto fluorescence at 535 nm (green) in HEK293 cells (AID 720680).
Experiment [11] is described as follows: qHTS assay to test for compound auto fluorescence at 460 nm (blue) in HEK293 cell free culture (AID 720681). The method in brief:
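Compounds were added to cell-free DMEM with 10% FBS and fluorescence read directly. The blue channel used 405 nm excitation and 460 nm emission, with triamterene as the reference fluorophore.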

Experiment [12] in a line: qHTS assay to test for compound auto fluorescence at 535 nm (green) in HEK293 cell free culture (AID 720682). The method in brief: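 Read-out: 485/535 nm fluorescence intensity, calibrated against fluorescein. Medium only (DMEM + 10% FBS, no cells); test compound or DMSO vehicle added by pintool before plate reading.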
Experiment [13] in a line: qHTS assay to test for compound auto fluorescence at 590 nm (red) in HEK293 cell free culture (AID 720683). The method in brief:
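Cell-free wells of DMEM with 10% FBS received compound, and intrinsic fluorescence was read at excitation/emission 540/590 nm. Values expressed as equivalence to Rose Bengal sodium.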

Experiment [14] is described as follows: qHTS assay to test for compound auto fluorescence at 590 nm (red) in HepG2 cell free culture (AID 720684). The method in brief:
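Auto fluorescence equivalency versus Rose Bengal sodium, red channel Ex/Em 540/590 nm; compounds in cell-free MEM/10% FBS; DMSO vehicle control.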

Experiment [15] can be described thus: qHTS assay to test for compound auto fluorescence at 460 nm (blue) in HepG2 cell free culture (AID 720685). The procedure, abridged: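 Cell-free plates of MEM plus 10% FBS received 23 nL compound or DMSO vehicle; blue-channel (405/460 nm) intensity scored against triamterene as reference fluorophore.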
A short description of experiment [16]: qHTS assay to test for compound auto fluorescence at 535 nm (green) in HepG2 cell free culture (AID 720686).
Experiment [17] in a line: qHTS assay to test for compound auto fluorescence at 460 nm (blue) in HepG2 cells (AID 720687). The procedure, abridged: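 HepG2 cells in MEM with 10% FBS, attached overnight at 37 C, were exposed to compound or DMSO for 1 hr at 37 C, 5% CO2. Blue fluorescence was read at 405/460 nm, with triamterene as reference fluorophore.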
For experiment [18], the target named is Glucocorticoid receptor (Homo sapiens) (UniProt P04150). As to the kind of experiment: qHTS assay to identify small molecule agonists of the glucocorticoid receptor (GR) signaling pathway (AID 720691; active means well fitted activation curve with a large enough effect in the signal ratio in the repeat runs, not every such curve was filed as active; the % refers to the signal ratio). The procedure, abridged:
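HeLa GR-bla reporter line; cells pre-incubated 4 h, compound in DMSO 18 h at 37 C; LiveBLAzer B/G FRET substrate 2 h RT; fluorescence intensity read-out.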

For experiment [19] the target is unchanged. The experiment in a line: qHTS assay to identify small molecule antagonists of the glucocorticoid receptor (GR) signaling pathway (AID 720692; active means well fitted inhibition curve with a large enough effect in the signal ratio in the repeat runs, not every such curve was filed as active; the % refers to the signal ratio). The method in brief:
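Read-out: beta-lactamase FRET substrate fluorescence, 2 h at room temperature, in HeLa cells stably carrying a GRE-driven bla reporter. Compounds were co-incubated with 5 nM dexamethasone agonist (final) for 18 h at 37 C.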

A short description of experiment [20]: qHTS assay for small molecule disruptors of the mitochondrial membrane potential (AID 720635). Further: potency means the concentration at half of the fitted maximal effect. The method in brief:
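HepG2 cells exposed to compound 1 hr at 37C, then Mito-MPS dye 30 min. Ratio read of aggregate (540/590 nm) versus monomer (490/535 nm) fluorescence.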

Values joined by “and” are separate entries in the source; they are usually repeats but may differ in a detail not shown here. Equal values may be shown once. Unmarked numbers belong to inactive results. Records with an inconclusive call do not appear. Active and inactive are the calls of the source. Unless noted, the call rests on the fitted dose curve; in most records, active means well fitted curve in the direction sought with a large enough effect in the repeat runs; inconclusive means weak or mixed curves; inactive means no such curve, though single readings can be large; an effect the other way counts as inactive or inconclusive.

Sequence of Glucocorticoid receptor (Homo sapiens) (P04150 whole entry, looked up): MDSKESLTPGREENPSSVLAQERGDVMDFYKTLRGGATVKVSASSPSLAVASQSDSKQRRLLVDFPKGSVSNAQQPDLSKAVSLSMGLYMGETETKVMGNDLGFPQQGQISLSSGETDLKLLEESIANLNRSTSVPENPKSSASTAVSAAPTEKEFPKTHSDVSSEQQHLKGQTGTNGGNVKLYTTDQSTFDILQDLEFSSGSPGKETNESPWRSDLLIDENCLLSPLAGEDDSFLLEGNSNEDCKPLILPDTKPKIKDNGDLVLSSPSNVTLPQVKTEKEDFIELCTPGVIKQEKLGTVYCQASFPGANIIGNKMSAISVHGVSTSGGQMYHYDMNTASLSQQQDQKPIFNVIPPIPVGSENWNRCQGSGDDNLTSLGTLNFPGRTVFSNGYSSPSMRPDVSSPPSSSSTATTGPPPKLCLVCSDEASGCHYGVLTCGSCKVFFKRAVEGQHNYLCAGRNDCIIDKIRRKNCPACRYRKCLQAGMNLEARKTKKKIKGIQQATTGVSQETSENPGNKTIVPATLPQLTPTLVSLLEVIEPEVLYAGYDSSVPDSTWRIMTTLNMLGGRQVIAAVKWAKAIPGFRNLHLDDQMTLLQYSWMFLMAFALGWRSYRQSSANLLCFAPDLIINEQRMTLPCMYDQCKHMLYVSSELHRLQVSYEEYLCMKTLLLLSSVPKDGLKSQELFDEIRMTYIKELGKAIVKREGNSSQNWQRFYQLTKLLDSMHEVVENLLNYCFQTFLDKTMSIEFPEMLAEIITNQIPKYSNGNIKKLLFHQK

In the case of `COC(=O)Cc1ccccc1`, the Potency result in experiment [1], in [2], in experiment [3], in experiment [4], in experiment [5] and in experiment [18] was “inactive” in each case. The Potency entry in experiment [19] was “inactive”. For the same compound, the outcome in [6], in experiment [7], in experiment [8], in experiment [9], in experiment [10] and in [11] was inactive. The result in experiment [12], in experiment [13], in experiment [14], in experiment [15], in experiment [16] and in [17] was inactive.
Turning to `SCc1ccccc1`, the Potency result in experiment [1], in experiment [2], in experiment [3], in experiment [4], in experiment [5] and in [18] was “inactive” each time. Further, the outcome in experiment [6], in [7], in experiment [9], in [10], in experiment [11] and in experiment [12] was inactive. The outcome in experiment [13], in [14], in experiment [15], in experiment [16] and in experiment [17] was inactive.
Regarding `CCCCNC(=O)OCC#CI`, the Potency is 68.6 µM (active) in experiment [1]; 60.8 µM (active) in [3]; 8.59 µM (active) and 27.3 µM (active) in [5]; 4.31 µM (active) and 6.86 µM (active) in experiment [20]. In addition, the Potency result in experiment [2] is “inactive”. Moreover, the compound was classed as inactive in experiment [6], in [7], in experiment [8], in experiment [9], in [10] and in experiment [11]. The outcome in experiment [12], in experiment [13], in experiment [14], in [15], in experiment [16] and in [17] was inactive.
Take `Cc1nc2ccccc2c(=O)n1-c1ccccc1Cl`: the Potency result in experiment [1], in experiment [2], in experiment [3], in [4], in [5] and in experiment [18] was “inactive” each time. The Potency result in experiment [19] is “inactive”. Besides, the compound was classed as inactive in experiment [6], in [7], in experiment [9], in experiment [10], in experiment [12] and in [13]. Also, the outcome in experiment [14], in [15], in [16] and in experiment [17] was inactive.
As for `CCCCC(CC)CO[N+](=O)[O-]` (stereo unspecified), the Potency entry in [1], in experiment [2], in experiment [4], in [5], in experiment [20] and in experiment [18] was “inactive” in each case. In addition, the Potency entry in experiment [19] was “inactive”. Moreover, the compound was classed as inactive in experiment [6], in experiment [7], in experiment [8], in experiment [9], in experiment [10] and in [12]. In addition, the result in experiment [13], in [14], in experiment [15], in experiment [16] and in [17] was inactive.
With `COc1ccc(C(O)(c2cncnc2)C2CC2)cc1` (stereo unspecified), the Potency result in experiment [1], in [2], in experiment [3], in experiment [4], in experiment [5] and in [18] was “inactive” each time. In experiment [19], the Potency result was “inactive”. Further, the outcome in experiment [6], in [7], in experiment [8], in experiment [9], in experiment [10] and in experiment [11] was inactive. Moreover, the result in experiment [12], in experiment [13], in [14], in experiment [15], in [16] and in experiment [17] was inactive.
In the case of `Cc1ccc2c(C)cccc2c1`, the Potency entry in experiment [1], in experiment [2], in experiment [3], in experiment [4], in experiment [5] and in experiment [18] was “inactive” in each case. Besides, the call in [6], in experiment [7], in experiment [9], in experiment [10], in [11] and in experiment [12] was inactive. For the same compound, the compound was classed as inactive in [13], in experiment [14], in experiment [15], in [16] and in experiment [17].
With `CC(Cl)C(=O)O` (stereo unspecified), the Potency entry in experiment [1], in experiment [2], in experiment [3], in [4] and in [5] was “inactive” throughout. Also, the outcome in experiment [6], in experiment [7], in [8], in experiment [9], in [10] and in experiment [11] was inactive. For the same compound, the call in experiment [12], in experiment [13], in experiment [14], in experiment [15], in [16] and in experiment [17] was inactive.

The record behind these values is PubChem BioAssay (Tox21).
